Screening results as filed in PubChem.
Most compounds without a hit are left out; they make up all but 6.5% or so of the library.
Giardia killer = Small Molecules that selectively kill Giardia lamblia: qHTS | activity change, % at 7.66 µM, hits read low | actives 0.15% (n = 340,000) | Giardia lamblia trophozoite viability | AID 540267, 2011; in the data active = activity change below about -80%; inconclusive = between about -30% and that limit;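 note: parasites exposed to compound for two days anaerobically before the ATP read; % is set by controls: 0 for no effect and ±100 for the full control effect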
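Media and compound were dispensed first, then trophozoites at 100 cells/well; plates sat 48 hrs at 37 deg C without oxygen before ATP luminescence reagent was added and read after 15-30 min at room temperature.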
TGFb SMAD3 inh = qHTS for Inhibitors of TGF-b. actives 1.2% (n = 410,000). HepG2 CAGA-GFP TGF-b/SMAD3 reporter, GFP fluorescence, 18 h; TGF-beta stimulated, 500 pg/mL final. Potency, µM (top dose mostly 46.1 µM), inactives show at the highest dose activity, negative = inhibition, actives largely listed as inhibitors; note: potency is the fitted concentration of half-maximal effect; % is set by controls: 0 for no effect and ±100 for the full control effect; nearly all actives have a fitted effect of over 65% in size
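Per well, imaged GFP fluorescence of HEPG2 CAGA-GFP cells gives the signal; cells get compound, then TGF-beta (500 pg/mL final), 18 h at 37 degrees C; %Activity versus -TGF-beta and +DMSO controls.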
HT1080-NT tox = qHTS for induction of synthetic lethality in tumor cells producing 2HG: qHTS for the HT-1080-NT fibrosarcoma cell line. AID 686970, 2013. HT-1080-NT fibrosarcoma viability, CellTiter-Glo ATP luminescence, 48 h. Potency, µM (doses to about 46.1 µM), inactives show top-dose activity, negative = less viability, usual class: cytotoxic. actives 1.6% (n = 360,000);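 note: NT is the 2HG producing partner of a matched IDH1 knockdown line; potency is the fitted concentration of half-maximal effect; 0% = DMSO-treated cells and -100% = media-only wells without cells; nearly all actives have a fitted effect of over 55% in size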
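HT-1080-NT; 750 cells/well; 5% FBS RPMI; 48 h compound, 37 degrees C; CellTiter-Glo luminescence; curve fitting and curve-class assignment.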
IL1B secr inh = qHTS for Inhibitors of Inflammasome Signaling: IL-1-beta AlphaLISA Primary Screen | THP-1 LPS/ATP IL-1B secretion, AlphaLISA, 16 h; hits give low values | activity change, % at 57.5 µM | actives 4.7% (n = 360,000) | AID 743279, 2014; in the data active = activity change below about -50%; inconclusive = mostly about -30% to -49%; note: % is set by controls: 0 for no effect and ±100 for the full control effect
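THP-1 cells pretreated 1 hr with compounds (up to 57.5 uM final), then stimulated with LPS (250 ng/mL final) plus ATP (1.25 mM final); secreted IL-1B measured by AlphaLISA after 16 hr, decreased signal indicating inhibition.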
HepG2 viability = qHTS for Inhibitors of TGF-b: Cytotox Counterscreen. HepG2 CAGA-GFP viability, ATP luminescence, 18 h. Potency, µM (top dose mostly 46.1 µM), inactives show at the highest dose activity change, negative = cytotoxicity, hits mostly cytotoxic. actives 0.76% (n = 410,000); note: potency is the fitted concentration of half-maximal effect
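CellTiter-Glo luminescence gave cytotoxicity after 18 hours at 37 degrees C. The cells were HepG2 CAGA-GFP in 1% FBS DMEM, stimulated with 500 pg/mL TGF-beta after compound addition. %Activity was normalised to no-cell wells (complete cell-killing) and DMSO (no toxicity), and curves were fitted and classified.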
HT1080 IDH1KD tx = qHTS for induction of synthetic lethality in tumor cells producing 2HG: qHTS for the HT-1080-IDH1KD cell line. HT-1080 IDH1 knockdown viability, ATP luminescence, 48 h. Potency, µM (highest dose often 46.1 µM), without a hit: at the top dose activity, negative = toxicity, actives largely listed as cytotoxic. actives 2% (n = 360,000). AID 686971, 2013;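 note: potency is the fitted concentration of half-maximal effect; 0% = DMSO wells and -100% = cell-free medium wells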
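Viability of IDH1-knockdown HT-1080 fibrosarcoma cells was assessed by CellTiter-Glo after 48 h at 37 °C with titrated compound; concentration-effect curves were classified by fit quality and response size.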
Starred values were filed as active, the others as inactive; i = inactive; u = inconclusive; x = no result shown; ! = a repeat was not active; [ ] = dose if it differs, or a comment. Unless noted, calls come from the whole dose curve; as a rule, active = well fitted curve in the direction sought with a large enough effect; inconclusive = small, poorly fitted or top-dose-only effect, or another doubt; inactive = no such curve, though single readings can be large; an effect the other way counts as inactive or inconclusive.

SMILES | Giardia killer | TGFb SMAD3 inh | HT1080-NT tox | IL1B secr inh | HepG2 viability | HT1080 IDH1KD tx
COc1nc(OCCNC(C)=O)nc(N(C)C)n1 | 1 | -13% | 6% | 10 | -3% | 19%
O=C1C=C(c2ccccc2)C(=O)N1Nc1ccccc1 | 5 | u | -5% | -101* | -98% | u
O=S(=O)(Nc1nc2c(s1)CCCC2)c1ccc2ccccc2c1 | -1 | u | -1% | 40 | -1% | -21%
CCOc1ccc(N(CC)S(=O)(=O)c2cc(Br)cc3c2N(C(C)=O)C(C)C3)cc1 (configuration not stated) | x | 10µM* | x | x | -55% | x
COc1ccc(-c2cc(C)no2)cc1S(=O)(=O)Nc1cccc(C)c1 | -4 | 4% | -18% | 11 | 1% | u
CCn1c2ccccc2c2cc(NC(=O)COc3cc(C)c(Cl)c(C)c3)ccc21 | x | -14% | x | x | -98% | x
Cc1coc2c(C)c3oc(=O)c(CCC(=O)NCCCn4ccnc4)c(C)c3cc12 | -11 | u | 0% | u | -20% | -6%
Cc1ccc(NC(=O)c2nnn(CC(=O)Nc3ccc(C)c(Cl)c3)c2N)c(C)c1 | x | -5% | x | x | -2% | x
C/C(=N\N=C(N)N)c1cccc(Cl)c1 | -4 | 1% | u | -57* | -42% | u
COc1ccc2c(c1)c(C(=O)N/N=C/c1ccc(Br)cc1)c(C)n2C | 34 | -29% | u | -22 | -13% | 18µM*
NC(=O)CN1C(=O)NC2(CCCc3sccc32)C1=O (configuration not stated) | 9 | -19% | 21% | 9 | 10% | 16%
CCCCNc1c(-c2ccc(SC3CCCCC3)cc2)nc2ccccn12 | 30 | u | u | -73*! | -47% | u
COc1ccccc1Cc1c(-c2ccco2)nc2ccc(Cl)cn12 | x | 16µM* | u | 0 | -96% | u
CN(CC(=O)Nc1ccccc1Cl)C(=O)COC(=O)c1nc(Cl)c(Cl)c(Cl)c1Cl | u | -8% | 25% | -67* | -28% | -14%
O=C(Nc1ncc([N+](=O)[O-])s1)c1ccc2c(c1)OCO2 | -95* | u | 15µM* | -12 | -64% | 16µM*
COc1cccc(Nc2nc3cc(C)ccc3nc2NS(=O)(=O)c2ccc(Cl)cc2)c1 | x | 7.9µM* | x | x | -36% | x
CC(C)C[C@@H](CN)NC(=O)c1nc[nH]c1C(=O)N[C@@H](C)C(=O)CNC[C@H](CC(C)C)NC(=O)c1nc[nH]c1C(=O)N[C@@H](Cc1ccccc1)C(=O)O | 11 | -5% | 5% | 8 | 16% | 2%
O=C(NN1C(=O)c2ccccc2NC1c1ccc([N+](=O)[O-])o1)c1ccccc1 (configuration not stated) | -85* | u | -15% | -76* | -30% | -15%
COc1cc(/C=N\Nc2nc(-c3ccc(C)cc3)c(NC(C)=O)s2)ccc1O | -5 | -12% | -22% | -62* | 2% | -16%
COc1ccc(Cn2ccnc2)cc1[N+](=O)[O-] | -6 | 8% | -21% | 0 | 2% | -2%
COc1cccc(-n2cnc3scc(-c4cccs4)c3c2=O)c1 | -19 | 6% | -3% | -64* | -9% | 3%[9.24 µM]
COc1ccc(CCN2C(=O)c3cccc4cccc(c34)C2=O)cc1OC | 3 | -14% | 12% | 6 | -6% | 2%
COc1ccc(NC(=O)CC2C(=O)N(C)C(=S)N2Cc2cccs2)cc1 (configuration not stated) | -10 | 35% | -8% | -8 | 32% | -7%
CCOC(=O)C1=C(C)N=C2SC=C(C)N2C1c1ccc(OC)cc1 (configuration not stated) | 1 | -25% | 16µM* | 30 | -3% | 21µM*
COc1ccc(CCN(C)CC(=O)Nc2ccc(F)c(Cl)c2)cc1OC | -15 | 19% | -23% | -58* | -4% | -3%
SMILES | Giardia killer | TGFb SMAD3 inh | HT1080-NT tox | IL1B secr inh | HepG2 viability | HT1080 IDH1KD tx
COCCNC(=O)/C(C#N)=C/c1ccc(SC)cc1 | -3 | -17% | -7% | u | -6% | -11%
O=C(Cc1ccc(F)cc1)Nc1nc(-c2ccc(F)c(F)c2)cs1 | 6 | u | -4% | u | -39% | -18%
CCCCCCCn1c2c(c(=N)c3ccccc31)CCC2 | 6 | u | u | u | 2% | 12µM*
CCCCCCCCCCCCCCC(O)C[N+](C)(CCO)CCO (configuration not stated) | 18 | u | u | -100* | -104% | 18µM*
Cc1cccc(CCN(C(=O)c2snc(C(N)=O)c2N)C(C(=O)NCC2CCCO2)c2ccc(F)cc2)c1 (configuration not stated) | 9 | 12% | -1% | -52* | -4% | -29%
CCC(C)NC(=S)Nc1ccc(C(=O)OC)cc1 (configuration not stated) | 5 | -18% | -30% | -17 | 9% | u
COc1cccc(N2CCN(CC(=O)Nc3ccccc3C(=O)NCc3ccccc3)CC2)c1 | -9 | -10% | 3%[9.24 µM] | -9 | -16% | -4%
CCc1ccccc1NC(=O)c1ccc2c(c1)c(C)c(C)n2Cc1ccccc1 | x | 0% | x | x | -35% | x
Cc1ccccc1OCCCCn1c(CCNC(=O)C(C)(C)C)nc2ccccc21 | x | 16µM* | x | x | -86% | x
CC(C)(C)C(=O)NC(=S)NNC(=O)c1sc2ccccc2c1Cl | -8 | -20% | 16µM* | 38 | 11µM* | 12µM*
COc1ccc(CNC(=O)CSc2nnc3nc(C)cc(C)n23)cc1OC | 0 | 20% | 11% | -3 | -5% | 9%
COc1ccc(-c2csc(Nc3cc(C)ccn3)n2)cc1OC | -17 | u | -27% | -87* | -10% | u
Cc1cc(C(=O)NNc2c(Cl)cccc2Cl)no1 | 0 | 2% | -3% | 4 | 9% | 7%
Cc1ccc(C)n1-c1ccc(N2CCOCC2)c([N+](=O)[O-])c1 | 0 | 5% | -25% | -68* | -1% | u
O=C1/C(=C/c2ccccc2)NC(=S)N1C(c1ccccc1)c1ccccc1 | -20 | -1% | u | 19 | -58% | 9.2µM*
Cc1ccccc1CNC(=O)CCCn1ncn2c(cc3occc32)c1=O | -9 | u | 8% | -3 | 1% | 18%
O=Cc1cn(-c2ccccc2)nc1-c1cccnc1 | 15 | -10% | -2% | -83* | -12% | 0%
